# From ChEMBL document CHEMBL1961873, “Compounds: GSK PKIS; Assays: Nanosyn kinase panel” (2012)
# How the values were obtained:
# [1] = biological target: Tyrosine-protein kinase receptor UFO (Homo sapiens) (UniProt P30530); conditions: at 1 µM
# [2] = biological target: Tyrosine-protein kinase Blk (Homo sapiens) (UniProt P51451); conditions: at 0.1 µM
# [3] = biological target: Tyrosine-protein kinase Blk (Homo sapiens) (UniProt P51451); conditions: at 1 µM
# [4] = biological target: T1, Cytoplasmic tyrosine-protein kinase BMX (Homo sapiens) (UniProt P51813); conditions: at 0.1 µM
# T1 sequence (whole entry): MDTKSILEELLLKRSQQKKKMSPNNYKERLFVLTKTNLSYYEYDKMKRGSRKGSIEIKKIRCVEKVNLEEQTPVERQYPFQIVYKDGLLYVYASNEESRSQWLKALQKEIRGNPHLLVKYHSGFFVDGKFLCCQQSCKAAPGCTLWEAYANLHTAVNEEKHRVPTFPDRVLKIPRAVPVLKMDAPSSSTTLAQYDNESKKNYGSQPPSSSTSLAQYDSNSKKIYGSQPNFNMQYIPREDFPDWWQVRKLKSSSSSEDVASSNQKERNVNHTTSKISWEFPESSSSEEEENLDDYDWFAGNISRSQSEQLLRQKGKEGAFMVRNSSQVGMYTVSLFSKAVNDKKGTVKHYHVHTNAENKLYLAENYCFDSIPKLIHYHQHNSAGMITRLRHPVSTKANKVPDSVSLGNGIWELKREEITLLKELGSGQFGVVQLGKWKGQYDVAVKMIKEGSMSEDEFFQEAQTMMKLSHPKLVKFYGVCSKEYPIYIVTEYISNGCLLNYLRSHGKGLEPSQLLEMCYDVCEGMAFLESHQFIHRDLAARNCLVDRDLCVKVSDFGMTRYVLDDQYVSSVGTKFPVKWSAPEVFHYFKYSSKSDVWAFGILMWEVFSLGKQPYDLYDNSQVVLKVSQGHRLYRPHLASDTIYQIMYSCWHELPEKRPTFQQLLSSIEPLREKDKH
# [5] = biological target: T1, Cytoplasmic tyrosine-protein kinase BMX (Homo sapiens); conditions: at 1 µM
# [6] = biological target: Protein-tyrosine kinase 6 (Homo sapiens) (UniProt Q13882); conditions: at 0.1 µM
# [7] = biological target: Protein-tyrosine kinase 6 (Homo sapiens) (UniProt Q13882); conditions: at 1 µM
# [8] = biological target: Tyrosine-protein kinase BTK (Homo sapiens) (UniProt Q06187); conditions: at 0.1 µM
# Tyrosine-protein kinase BTK (Homo sapiens), sequence (Q06187 whole entry): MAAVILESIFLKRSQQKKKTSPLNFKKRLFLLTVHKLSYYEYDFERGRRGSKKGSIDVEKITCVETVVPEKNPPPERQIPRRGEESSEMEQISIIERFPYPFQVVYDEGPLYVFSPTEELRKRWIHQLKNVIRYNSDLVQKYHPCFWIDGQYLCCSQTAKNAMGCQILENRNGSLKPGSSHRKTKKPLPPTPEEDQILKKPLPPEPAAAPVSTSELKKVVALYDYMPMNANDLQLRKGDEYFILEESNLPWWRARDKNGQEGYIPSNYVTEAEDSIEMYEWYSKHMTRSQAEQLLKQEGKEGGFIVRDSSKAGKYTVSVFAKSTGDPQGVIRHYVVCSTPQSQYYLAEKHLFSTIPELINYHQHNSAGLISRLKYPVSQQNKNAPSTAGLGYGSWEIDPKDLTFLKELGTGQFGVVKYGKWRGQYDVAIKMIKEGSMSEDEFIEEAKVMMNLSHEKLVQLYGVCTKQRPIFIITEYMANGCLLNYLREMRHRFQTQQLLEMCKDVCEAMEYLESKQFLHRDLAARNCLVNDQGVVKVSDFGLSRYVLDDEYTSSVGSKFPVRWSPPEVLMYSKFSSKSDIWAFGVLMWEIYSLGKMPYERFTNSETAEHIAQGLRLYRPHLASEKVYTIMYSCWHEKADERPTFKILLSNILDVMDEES
# [9] = biological target: Tyrosine-protein kinase BTK (Homo sapiens) (UniProt Q06187); conditions: at 1 µM
# [10] = biological target: Tyrosine-protein kinase CSK (Homo sapiens) (UniProt P41240); conditions: at 0.1 µM
# Tyrosine-protein kinase CSK (Homo sapiens), sequence (P41240 2-450 limits assumed): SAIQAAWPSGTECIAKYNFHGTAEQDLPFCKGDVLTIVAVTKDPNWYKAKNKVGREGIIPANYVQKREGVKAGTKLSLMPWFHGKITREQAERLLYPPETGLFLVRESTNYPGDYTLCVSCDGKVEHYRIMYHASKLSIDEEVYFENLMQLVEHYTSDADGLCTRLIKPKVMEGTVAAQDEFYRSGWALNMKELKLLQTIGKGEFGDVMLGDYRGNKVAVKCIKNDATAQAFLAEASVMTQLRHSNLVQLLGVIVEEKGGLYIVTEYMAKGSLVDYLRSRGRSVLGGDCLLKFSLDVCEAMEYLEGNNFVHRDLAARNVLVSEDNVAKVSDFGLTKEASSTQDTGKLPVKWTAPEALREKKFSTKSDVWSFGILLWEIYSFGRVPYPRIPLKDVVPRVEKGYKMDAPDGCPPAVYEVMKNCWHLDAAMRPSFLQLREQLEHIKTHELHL
# [11] = biological target: Tyrosine-protein kinase CSK (Homo sapiens) (UniProt P41240); conditions: at 1 µM
# [12] = biological target: T2, Discoidin domain-containing receptor 2 (Homo sapiens) (UniProt Q16832); conditions: at 0.1 µM
# T2 sequence (whole entry): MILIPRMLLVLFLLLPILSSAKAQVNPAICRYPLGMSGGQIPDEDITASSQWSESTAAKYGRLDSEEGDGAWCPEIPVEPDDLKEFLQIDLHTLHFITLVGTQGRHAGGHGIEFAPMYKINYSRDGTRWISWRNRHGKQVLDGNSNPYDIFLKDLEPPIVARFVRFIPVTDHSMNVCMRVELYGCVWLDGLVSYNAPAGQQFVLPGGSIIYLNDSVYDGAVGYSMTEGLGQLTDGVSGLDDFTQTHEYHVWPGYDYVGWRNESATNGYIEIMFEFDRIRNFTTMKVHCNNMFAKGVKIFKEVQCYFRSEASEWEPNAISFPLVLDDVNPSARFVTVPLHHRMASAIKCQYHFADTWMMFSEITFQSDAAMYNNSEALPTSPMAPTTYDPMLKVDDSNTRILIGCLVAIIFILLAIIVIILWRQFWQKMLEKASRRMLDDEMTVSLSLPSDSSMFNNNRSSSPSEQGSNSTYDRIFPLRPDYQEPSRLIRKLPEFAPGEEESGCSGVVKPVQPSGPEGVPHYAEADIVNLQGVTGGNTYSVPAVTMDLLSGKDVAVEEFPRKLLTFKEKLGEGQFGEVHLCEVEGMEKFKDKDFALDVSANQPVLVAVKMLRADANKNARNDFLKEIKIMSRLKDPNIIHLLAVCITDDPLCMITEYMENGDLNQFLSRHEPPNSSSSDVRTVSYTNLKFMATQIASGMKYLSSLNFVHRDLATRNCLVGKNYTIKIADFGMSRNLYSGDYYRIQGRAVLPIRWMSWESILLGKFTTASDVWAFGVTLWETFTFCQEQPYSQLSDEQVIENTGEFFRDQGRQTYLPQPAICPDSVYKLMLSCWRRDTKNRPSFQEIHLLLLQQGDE
# [13] = biological target: T2, Discoidin domain-containing receptor 2 (Homo sapiens); conditions: at 1 µM
# [14] = biological target: Epidermal growth factor receptor (Homo sapiens) (UniProt P00533); conditions: at 0.1 µM
# Epidermal growth factor receptor (Homo sapiens), sequence (P00533 whole entry): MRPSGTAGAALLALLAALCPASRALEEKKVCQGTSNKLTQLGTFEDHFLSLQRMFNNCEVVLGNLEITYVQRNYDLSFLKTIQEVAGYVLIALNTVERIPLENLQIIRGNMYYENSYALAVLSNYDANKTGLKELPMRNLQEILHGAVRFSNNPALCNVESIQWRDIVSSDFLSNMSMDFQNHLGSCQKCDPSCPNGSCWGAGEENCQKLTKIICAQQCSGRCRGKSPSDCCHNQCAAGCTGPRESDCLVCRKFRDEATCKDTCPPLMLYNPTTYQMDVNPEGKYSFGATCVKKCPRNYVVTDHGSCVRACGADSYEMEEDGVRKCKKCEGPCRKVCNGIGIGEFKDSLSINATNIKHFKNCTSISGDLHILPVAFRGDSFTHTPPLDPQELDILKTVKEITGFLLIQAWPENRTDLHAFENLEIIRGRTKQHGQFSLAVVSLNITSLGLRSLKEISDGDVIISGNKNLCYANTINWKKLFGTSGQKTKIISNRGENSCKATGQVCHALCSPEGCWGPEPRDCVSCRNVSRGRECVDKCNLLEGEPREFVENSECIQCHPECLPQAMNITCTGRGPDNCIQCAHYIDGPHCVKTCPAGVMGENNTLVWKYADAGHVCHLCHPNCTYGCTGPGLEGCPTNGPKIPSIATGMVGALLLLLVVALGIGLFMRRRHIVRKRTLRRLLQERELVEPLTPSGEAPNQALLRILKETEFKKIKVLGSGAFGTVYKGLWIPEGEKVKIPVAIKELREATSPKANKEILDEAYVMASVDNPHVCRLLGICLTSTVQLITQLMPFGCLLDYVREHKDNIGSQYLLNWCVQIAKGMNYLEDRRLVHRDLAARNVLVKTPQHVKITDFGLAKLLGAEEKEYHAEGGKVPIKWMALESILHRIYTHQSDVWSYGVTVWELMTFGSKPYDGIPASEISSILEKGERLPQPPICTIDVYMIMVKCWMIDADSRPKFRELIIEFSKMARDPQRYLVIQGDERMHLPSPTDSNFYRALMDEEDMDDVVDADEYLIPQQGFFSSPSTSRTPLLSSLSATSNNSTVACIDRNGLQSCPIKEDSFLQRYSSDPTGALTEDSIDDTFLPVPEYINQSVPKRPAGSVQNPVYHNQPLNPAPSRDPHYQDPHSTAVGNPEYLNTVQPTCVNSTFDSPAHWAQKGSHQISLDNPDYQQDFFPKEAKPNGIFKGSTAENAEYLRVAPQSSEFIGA
# [15] = biological target: Epidermal growth factor receptor (Homo sapiens) (UniProt P00533); conditions: at 1 µM
# [16] = tested on: Epidermal growth factor receptor (Homo sapiens), P00533 [L858R]; conditions: at 0.1 µM
# [17] = tested on: Epidermal growth factor receptor (Homo sapiens), P00533 [L858R]; conditions: at 1 µM
# [18] = tested on: Epidermal growth factor receptor (Homo sapiens), P00533 [L861Q]; conditions: at 0.1 µM
# Epidermal growth factor receptor (Homo sapiens), P00533 [L861Q], sequence (P00533 whole entry L861Q): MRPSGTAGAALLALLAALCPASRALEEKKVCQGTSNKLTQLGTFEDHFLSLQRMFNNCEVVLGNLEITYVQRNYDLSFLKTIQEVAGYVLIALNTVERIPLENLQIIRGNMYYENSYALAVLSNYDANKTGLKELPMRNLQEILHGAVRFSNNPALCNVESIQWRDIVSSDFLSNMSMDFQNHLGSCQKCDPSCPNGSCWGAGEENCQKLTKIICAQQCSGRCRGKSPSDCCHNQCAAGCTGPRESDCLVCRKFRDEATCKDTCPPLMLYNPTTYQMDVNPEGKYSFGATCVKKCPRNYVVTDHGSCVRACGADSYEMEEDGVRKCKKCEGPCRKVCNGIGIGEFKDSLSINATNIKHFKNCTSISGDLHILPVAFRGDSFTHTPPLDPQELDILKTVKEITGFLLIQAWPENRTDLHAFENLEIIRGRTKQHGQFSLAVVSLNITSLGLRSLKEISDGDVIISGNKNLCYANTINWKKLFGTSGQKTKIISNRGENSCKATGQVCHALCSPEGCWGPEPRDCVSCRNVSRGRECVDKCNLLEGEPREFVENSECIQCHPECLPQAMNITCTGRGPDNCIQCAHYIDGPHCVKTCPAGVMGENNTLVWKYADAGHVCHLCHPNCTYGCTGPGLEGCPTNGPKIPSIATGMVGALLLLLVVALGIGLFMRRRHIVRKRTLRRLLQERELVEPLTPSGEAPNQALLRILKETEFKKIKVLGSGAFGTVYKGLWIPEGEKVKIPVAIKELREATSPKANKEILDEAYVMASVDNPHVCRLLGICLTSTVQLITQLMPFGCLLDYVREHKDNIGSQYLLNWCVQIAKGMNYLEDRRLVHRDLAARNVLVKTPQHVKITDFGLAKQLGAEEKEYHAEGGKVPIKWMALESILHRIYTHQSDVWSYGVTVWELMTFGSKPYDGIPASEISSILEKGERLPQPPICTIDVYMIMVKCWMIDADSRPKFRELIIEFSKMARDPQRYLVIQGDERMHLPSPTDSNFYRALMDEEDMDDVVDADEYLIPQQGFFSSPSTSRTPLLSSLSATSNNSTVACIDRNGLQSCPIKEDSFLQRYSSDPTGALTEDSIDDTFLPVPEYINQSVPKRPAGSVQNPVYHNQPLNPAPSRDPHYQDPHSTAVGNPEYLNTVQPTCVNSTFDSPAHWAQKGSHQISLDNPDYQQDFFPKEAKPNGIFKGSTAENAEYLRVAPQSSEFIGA
# [19] = tested on: Epidermal growth factor receptor (Homo sapiens), P00533 [L861Q]; conditions: at 1 µM
# [20] = tested on: Epidermal growth factor receptor (Homo sapiens), P00533 [T790M]; conditions: at 0.1 µM
# Epidermal growth factor receptor (Homo sapiens), P00533 [T790M], sequence (P00533 whole entry T790M): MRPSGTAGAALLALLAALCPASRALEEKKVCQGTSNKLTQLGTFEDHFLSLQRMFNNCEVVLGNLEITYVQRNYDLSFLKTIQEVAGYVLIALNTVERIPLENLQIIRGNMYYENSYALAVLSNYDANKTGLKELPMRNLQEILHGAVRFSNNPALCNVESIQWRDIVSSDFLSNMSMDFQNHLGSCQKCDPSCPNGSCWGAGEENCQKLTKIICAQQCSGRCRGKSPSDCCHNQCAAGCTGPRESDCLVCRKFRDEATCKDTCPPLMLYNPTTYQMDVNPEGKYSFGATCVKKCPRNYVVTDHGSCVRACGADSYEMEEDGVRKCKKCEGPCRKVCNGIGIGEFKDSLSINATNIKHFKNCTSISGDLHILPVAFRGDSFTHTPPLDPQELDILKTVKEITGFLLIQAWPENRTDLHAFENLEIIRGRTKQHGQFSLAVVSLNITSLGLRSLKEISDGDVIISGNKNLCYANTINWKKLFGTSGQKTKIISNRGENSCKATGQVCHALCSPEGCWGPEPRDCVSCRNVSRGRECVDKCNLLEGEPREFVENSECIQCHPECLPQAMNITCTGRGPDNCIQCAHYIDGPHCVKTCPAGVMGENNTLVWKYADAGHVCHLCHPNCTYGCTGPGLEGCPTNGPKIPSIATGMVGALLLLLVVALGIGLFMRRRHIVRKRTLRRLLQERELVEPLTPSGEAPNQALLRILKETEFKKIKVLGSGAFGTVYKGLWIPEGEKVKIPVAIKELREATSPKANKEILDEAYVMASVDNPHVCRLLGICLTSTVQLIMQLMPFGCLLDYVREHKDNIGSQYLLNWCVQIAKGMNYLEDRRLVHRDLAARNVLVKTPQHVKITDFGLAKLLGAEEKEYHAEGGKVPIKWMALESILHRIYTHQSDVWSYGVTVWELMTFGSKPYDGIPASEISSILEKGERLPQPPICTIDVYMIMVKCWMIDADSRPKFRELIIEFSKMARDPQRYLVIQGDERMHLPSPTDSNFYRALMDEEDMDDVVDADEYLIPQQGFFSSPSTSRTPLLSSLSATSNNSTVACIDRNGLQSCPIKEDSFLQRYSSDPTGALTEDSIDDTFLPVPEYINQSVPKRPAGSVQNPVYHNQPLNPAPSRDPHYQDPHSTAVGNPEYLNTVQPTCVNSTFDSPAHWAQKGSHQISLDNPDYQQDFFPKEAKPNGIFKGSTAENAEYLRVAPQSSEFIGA
SMILES,inhibition [1] [%],inhibition [2] [%],inhibition [3] [%],inhibition [4] [%],inhibition [5] [%],inhibition [6] [%],inhibition [7] [%],inhibition [8] [%],inhibition [9] [%],inhibition [10] [%],inhibition [11] [%],inhibition [12] [%],inhibition [13] [%],inhibition [14] [%],inhibition [15] [%],inhibition [16] [%],inhibition [17] [%],inhibition [18] [%],inhibition [19] [%],inhibition [20] [%]
NS(=O)(=O)c1ccc(N/C=C2\C(=O)Nc3ccc4ncsc4c32)cc1,24.7,5.86,36.7,3.85,6.44,2.1,4.82,-2.5,0.29,1.61,3.86,1.19,3.5,2.49,5.22,4.28,5.3,2.44,3.42,0.93
COc1cccc(-n2ncc3c(N/N=C/c4ccncc4)ncnc32)c1,6.36,13.3,63.6,12.2,46.6,6.09,23.1,-0.08,2.16,5.5,16.8,2.12,9.37,3.52,28.8,20.7,73.3,7.71,35.5,2.99
COc1cccc(COc2cc(-n3cnc4ccccc43)sc2C(N)=O)c1,-0.71,0.3,-1.09,-0.68,-1.24,-0.05,1.34,0.36,-0.76,-1.48,0.56,-1.78,-0.4,-1.6,1.95,-4.25,2.72,-1.17,-0.04,-1.14
CCn1c(-c2nonc2N)nc2c(C#CC(C)(C)O)ncc(OCC3CCNCC3)c21,-2.43,-1.83,-1.39,-4.33,2.37,4.21,4.11,-3.09,-3.54,5.4,3.99,-0.24,1.71,-3.91,-3.68,2.79,6.24,3.74,2.43,1.64
Cc1cc(-c2ccco2)cc(C)c1/C=C/c1cncc(-c2nn[nH]n2)c1,1.57,1.51,9,0.7,2.83,0.11,3.58,0.68,1.5,0.88,3.48,-0.16,0.34,3.32,6.27,0.25,0.27,-0.29,2.11,1.06
CCn1c(-c2nonc2N)nc2c(C#CC(C)(C)O)ncc(OC[C@@H]3CCCN3)c21,0.17,2.44,1.76,1.21,-0.7,3.05,2.47,0.66,1.17,-1.37,-0.82,1.15,2.67,-1.23,1.8,-0.72,2.58,-0.11,-1.31,-0.72
COc1cc2c(cc1Nc1nc(Nc3ccsc3C(N)=O)c3cc[nH]c3n1)N(C(=O)CN(C)C)CCC2,66.8,7.36,10.6,0.79,1.32,0.16,3.39,0.44,1,-7.26,-4.71,2.81,5.59,,,0.26,20.5,0.9,8.73,8.68
NC(=O)c1sc(-n2cnc3cc(C(F)(F)F)ccc32)cc1OCc1ccccc1Br,1.55,1.67,2.39,-0.71,0.62,2.49,0.4,0.15,-0.21,-3.78,-1.04,1.02,1.34,3.48,6.56,-1.95,0.99,1.64,1.19,0.21
CCn1c(-c2nonc2N)nc2c(C#CCN)ncc(OCCCN)c21,7.15,0.22,-2.12,-0.45,-3,-6.06,-3.37,2.31,2.06,-0.42,2.55,3.32,3.8,2.15,8.32,2.24,5.46,-0.07,9.43,-0.87
COc1cc(C=NNc2ncnc3c2cnn3Cc2ccccc2)ccc1O,6.34,0.65,23.8,2.02,16.9,-4.22,-0.85,-1.51,-0.27,-6.66,2.56,-0.76,5.7,22.5,66.8,64.3,75.5,23.4,30.6,-3.01
Nc1nonc1-c1nc2cnccc2n1C1CCCCC1,4.86,-1.07,0.24,1.92,-1.58,-5.22,-3,-0.64,-0.36,-1.78,-6.81,0.11,1.77,1.9,7.55,0.62,0.1,-0.81,-3.23,-2.97
NS(=O)(=O)c1ccc(-c2ccc3c(NC(=O)C4CC4)n[nH]c3c2)cc1,-2.63,1.89,6.01,4.98,3.87,0.27,1.67,1.8,1.47,6.64,2.04,0.39,1.56,1.61,5.25,0.79,1.74,2.23,-1.61,0.83
CCn1c(-c2nonc2N)nc2c(C#CC(C)(C)O)nc(O[C@@H](CN)c3ccccc3)cc21,8.92,-0.06,10.1,2.29,-1.16,-1.39,-2.85,-2.57,-0.15,-5,-5.08,-0.22,0.1,1.88,7.41,-1.92,4,-0.6,-1.72,-1.47
Fc1ccc(-c2ncn(C3CCNCC3)c2-c2ccnc(Oc3ccccc3)n2)cc1,-3.54,-3.23,-0.29,0.89,2.13,2.9,3.59,-4.26,-4.63,1.9,3.34,1.18,1.96,8.94,11.7,3.24,12.9,3.69,6.82,0.12
